Laboratory results from the supplement of paper PMC10849652.
About 8,800 targets were measured; listed, in parts, are those with a hit and a random draw of the rest. About 0.5% of all pairs of compound and target were hits. A number with no mark means an inactive call.

Chain of UniProt P57678 (P57678 whole entry, looked up): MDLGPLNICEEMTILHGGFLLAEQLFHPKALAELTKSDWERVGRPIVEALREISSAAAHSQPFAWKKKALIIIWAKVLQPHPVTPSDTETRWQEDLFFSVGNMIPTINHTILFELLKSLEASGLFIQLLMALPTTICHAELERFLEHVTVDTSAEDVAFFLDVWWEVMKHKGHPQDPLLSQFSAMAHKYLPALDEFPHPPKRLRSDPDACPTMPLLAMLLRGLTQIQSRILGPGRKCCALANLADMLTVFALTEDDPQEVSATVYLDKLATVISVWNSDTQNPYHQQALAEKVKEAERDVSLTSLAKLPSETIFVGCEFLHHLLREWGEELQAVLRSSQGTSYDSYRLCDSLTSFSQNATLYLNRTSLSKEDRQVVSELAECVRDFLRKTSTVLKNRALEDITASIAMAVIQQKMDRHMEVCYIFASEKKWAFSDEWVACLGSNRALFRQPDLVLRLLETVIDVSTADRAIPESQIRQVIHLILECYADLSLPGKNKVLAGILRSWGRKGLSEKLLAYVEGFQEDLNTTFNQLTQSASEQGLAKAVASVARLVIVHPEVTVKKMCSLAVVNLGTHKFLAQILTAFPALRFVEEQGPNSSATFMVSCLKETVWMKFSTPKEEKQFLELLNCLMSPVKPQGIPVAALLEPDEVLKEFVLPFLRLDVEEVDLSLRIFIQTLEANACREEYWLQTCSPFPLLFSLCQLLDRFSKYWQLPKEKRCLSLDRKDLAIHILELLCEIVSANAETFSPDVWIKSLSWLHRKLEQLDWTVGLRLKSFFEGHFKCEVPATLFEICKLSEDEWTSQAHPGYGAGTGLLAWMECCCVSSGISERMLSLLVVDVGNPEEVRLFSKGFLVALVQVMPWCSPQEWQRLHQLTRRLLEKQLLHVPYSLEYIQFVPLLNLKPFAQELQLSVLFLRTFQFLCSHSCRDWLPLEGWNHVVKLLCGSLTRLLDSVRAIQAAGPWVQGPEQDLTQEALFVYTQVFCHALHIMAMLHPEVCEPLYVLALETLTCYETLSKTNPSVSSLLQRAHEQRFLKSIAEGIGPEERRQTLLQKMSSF
Chain of UniProt P58012 (P58012 whole entry, looked up): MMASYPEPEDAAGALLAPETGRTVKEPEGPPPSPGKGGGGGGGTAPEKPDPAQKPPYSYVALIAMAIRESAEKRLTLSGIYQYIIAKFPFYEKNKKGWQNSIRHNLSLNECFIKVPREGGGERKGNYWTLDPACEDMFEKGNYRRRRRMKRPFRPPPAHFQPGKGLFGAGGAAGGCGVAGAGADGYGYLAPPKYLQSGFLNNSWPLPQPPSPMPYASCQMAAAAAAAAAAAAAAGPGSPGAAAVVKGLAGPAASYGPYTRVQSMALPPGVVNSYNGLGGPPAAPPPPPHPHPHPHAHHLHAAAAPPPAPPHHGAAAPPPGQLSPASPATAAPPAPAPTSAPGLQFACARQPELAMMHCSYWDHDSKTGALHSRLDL
Chain of UniProt Q9HCG7 (Q9HCG7 whole entry, looked up): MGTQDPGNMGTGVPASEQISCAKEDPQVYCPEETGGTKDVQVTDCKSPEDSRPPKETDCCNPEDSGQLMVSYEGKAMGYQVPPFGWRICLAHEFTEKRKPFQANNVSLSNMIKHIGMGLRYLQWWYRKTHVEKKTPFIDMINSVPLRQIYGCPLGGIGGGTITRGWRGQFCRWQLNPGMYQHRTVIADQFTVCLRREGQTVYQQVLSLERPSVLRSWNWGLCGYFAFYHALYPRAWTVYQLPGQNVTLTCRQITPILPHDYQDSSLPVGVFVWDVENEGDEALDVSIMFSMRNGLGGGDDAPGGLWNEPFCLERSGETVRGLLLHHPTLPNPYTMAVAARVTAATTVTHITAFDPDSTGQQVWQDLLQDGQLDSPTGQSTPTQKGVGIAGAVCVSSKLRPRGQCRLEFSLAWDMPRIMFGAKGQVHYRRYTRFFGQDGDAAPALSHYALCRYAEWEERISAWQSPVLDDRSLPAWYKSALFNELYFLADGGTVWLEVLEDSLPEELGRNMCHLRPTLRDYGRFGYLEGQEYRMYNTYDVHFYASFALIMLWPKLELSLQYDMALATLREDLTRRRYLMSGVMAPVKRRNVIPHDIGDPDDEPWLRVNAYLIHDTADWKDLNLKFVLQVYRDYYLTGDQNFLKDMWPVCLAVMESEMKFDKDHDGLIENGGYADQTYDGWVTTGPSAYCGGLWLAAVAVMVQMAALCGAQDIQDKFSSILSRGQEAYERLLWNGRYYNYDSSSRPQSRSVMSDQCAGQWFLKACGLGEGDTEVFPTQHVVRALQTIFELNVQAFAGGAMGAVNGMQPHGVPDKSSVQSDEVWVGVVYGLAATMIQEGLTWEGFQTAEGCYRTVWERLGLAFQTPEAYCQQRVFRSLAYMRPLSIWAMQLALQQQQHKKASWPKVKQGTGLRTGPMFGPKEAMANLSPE
Chain of UniProt Q9NZC3 (Q9NZC3 whole entry, looked up): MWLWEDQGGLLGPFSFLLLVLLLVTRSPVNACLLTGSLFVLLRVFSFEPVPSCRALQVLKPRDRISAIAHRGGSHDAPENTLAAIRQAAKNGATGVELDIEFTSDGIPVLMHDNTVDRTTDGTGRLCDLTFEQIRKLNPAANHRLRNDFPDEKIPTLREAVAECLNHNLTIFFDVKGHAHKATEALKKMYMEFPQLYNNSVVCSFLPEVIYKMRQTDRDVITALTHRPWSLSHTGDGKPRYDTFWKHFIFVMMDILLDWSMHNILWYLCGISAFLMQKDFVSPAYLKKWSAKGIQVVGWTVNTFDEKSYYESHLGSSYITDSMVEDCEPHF
Chain of UniProt P57772 (P57772 whole entry, looked up): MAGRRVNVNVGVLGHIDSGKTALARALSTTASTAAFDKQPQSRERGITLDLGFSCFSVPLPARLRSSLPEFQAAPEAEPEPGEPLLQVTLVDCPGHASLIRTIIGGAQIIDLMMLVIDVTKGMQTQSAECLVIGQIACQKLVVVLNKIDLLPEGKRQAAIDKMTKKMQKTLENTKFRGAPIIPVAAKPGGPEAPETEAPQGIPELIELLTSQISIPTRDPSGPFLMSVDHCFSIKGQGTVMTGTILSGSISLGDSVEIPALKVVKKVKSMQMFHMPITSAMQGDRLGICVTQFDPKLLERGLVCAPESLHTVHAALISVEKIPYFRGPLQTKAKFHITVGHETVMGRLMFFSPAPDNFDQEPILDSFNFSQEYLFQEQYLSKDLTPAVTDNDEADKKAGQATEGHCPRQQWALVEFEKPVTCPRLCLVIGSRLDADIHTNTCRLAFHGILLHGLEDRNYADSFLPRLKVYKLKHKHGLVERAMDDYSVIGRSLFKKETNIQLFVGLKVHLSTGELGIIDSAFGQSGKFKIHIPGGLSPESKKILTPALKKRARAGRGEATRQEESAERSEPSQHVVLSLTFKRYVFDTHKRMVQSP
Chain of UniProt Q9UKR5 (Q9UKR5 whole entry, looked up): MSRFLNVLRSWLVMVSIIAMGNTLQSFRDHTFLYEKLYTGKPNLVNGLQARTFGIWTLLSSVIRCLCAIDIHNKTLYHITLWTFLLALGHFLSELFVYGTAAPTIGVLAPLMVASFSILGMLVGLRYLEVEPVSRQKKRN
Chain of UniProt Q9H6S3 (Q9H6S3 whole entry, looked up): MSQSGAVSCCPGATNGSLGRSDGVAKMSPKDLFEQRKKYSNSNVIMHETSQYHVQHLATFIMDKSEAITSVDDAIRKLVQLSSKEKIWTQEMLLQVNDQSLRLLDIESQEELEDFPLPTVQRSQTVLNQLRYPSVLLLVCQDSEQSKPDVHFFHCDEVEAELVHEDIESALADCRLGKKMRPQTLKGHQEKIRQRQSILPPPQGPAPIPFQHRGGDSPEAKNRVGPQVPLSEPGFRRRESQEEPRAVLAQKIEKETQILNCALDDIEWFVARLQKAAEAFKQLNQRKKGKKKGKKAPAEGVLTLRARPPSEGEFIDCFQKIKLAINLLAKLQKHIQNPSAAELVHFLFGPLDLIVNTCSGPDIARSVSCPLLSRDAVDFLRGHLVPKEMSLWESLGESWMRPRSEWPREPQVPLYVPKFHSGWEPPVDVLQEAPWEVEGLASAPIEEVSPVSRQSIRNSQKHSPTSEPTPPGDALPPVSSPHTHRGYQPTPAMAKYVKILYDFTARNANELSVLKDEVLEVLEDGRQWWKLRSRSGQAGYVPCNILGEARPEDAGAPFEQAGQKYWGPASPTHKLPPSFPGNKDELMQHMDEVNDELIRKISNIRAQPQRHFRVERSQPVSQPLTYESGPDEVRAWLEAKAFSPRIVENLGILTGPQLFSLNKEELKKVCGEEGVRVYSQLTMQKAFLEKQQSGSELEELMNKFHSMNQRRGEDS
Chain of UniProt Q9P0K8 (Q9P0K8 whole entry, looked up): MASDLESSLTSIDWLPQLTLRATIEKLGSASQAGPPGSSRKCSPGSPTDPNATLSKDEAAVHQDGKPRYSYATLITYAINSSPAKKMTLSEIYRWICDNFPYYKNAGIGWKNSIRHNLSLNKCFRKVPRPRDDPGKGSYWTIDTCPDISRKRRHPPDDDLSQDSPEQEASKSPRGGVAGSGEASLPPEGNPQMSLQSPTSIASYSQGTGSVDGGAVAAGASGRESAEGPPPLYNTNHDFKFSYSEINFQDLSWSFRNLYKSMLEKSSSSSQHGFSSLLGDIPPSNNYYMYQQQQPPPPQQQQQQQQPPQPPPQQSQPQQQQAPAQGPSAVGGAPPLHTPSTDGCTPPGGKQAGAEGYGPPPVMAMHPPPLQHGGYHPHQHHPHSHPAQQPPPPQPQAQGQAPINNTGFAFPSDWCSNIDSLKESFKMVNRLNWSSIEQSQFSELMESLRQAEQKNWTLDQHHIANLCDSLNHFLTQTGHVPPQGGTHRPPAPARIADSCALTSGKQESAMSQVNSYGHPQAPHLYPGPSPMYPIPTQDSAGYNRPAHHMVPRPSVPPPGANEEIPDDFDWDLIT
Chain of UniProt P0C2W1 (P0C2W1 whole entry, looked up): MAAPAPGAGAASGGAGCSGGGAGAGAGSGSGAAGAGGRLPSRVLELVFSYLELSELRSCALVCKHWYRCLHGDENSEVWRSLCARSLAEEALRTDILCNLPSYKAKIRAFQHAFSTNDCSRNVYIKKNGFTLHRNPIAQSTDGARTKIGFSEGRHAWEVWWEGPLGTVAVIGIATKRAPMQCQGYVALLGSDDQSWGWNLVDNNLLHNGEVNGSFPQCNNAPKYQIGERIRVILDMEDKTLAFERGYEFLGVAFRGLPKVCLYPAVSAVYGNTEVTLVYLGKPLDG

The targets below were run with C1=CC=C(C=C1)[C@H](COC2=CC3=C(C=C2)NC(=O)N3)NC(=O)C4=CC=CN(C4=O)CC5=CC(=C(C=C5)F)F (assay: log2 fold change, soluble protein after heating vs DMSO (PISA); higher = thermal stabilisation; K562 lysate, 10 uM; active = over 0.2 and 3.5 SD of the protein, either way, in both replicates (recomputed)).
Outline: (§1)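 Values give the log-two fold change in thermal stability against solvent controls, from duplicates. Crude K562 extract at 1 mg/mL protein, made by dounce homogenisation in PBS pH 7.4 with 1 mM MgCl2, was treated with 10 μM compound for 30 min. After 3 min heating across 48°C-58°C, aliquots were pooled, adjusted to 0.5% NP-40 at 4°C and centrifuged at 21,000xg for 90 min. The supernatant was measured by TMTpro 16plex LC-MS/MS with channel sums equalised.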
In the case of FOXJ2 (UniProt Q9P0K8), the log2 fold change is reported as 0.022.
FOXL2 (UniProt P58012) showed a log2 fold change of 0.135.
In the case of GEMIN4 (UniProt P57678), the log2 fold change is reported as -0.036.
Target GAA (UniProt P10253) has a log2 fold change of -0.001.
ESRRB isoform 1 (UniProt O95718) showed a log2 fold change of -0.147.
EFCAB14 (UniProt O75071) was tested, and the log2 fold change was 0.099.
EPN2 (UniProt I3L356) showed a log2 fold change of 0.12.
EPS8L2 (UniProt Q9H6S3) gave a log2 fold change of 0.124.
With FAM120B (UniProt Q96EK7) the log2 fold change was 0.034.
Target EEFSEC (UniProt P57772) has a log2 fold change of -0.033.
For GBA2 (UniProt Q9HCG7), the log2 fold change was 0.046.
With ENO1, A0A2R8YEM5 the log2 fold change was 0.026.
For ERG28 (UniProt Q9UKR5), the log2 fold change was 0.001.
EHHADH (UniProt Q08426) was tested, and the log2 fold change was 0.035.
With DST isoform 3 (UniProt Q03001) the log2 fold change was -0.039.
GDE1 (UniProt Q9NZC3) gave a log2 fold change of -0.085.
Target GART (UniProt C9JZG2) has a log2 fold change of -0.131.
FBXO38 (UniProt Q6PIJ6) was tested, and the log2 fold change was -0.007.
Target EIF3I (UniProt Q13347) has a log2 fold change of -0.038.
In the case of FAT2 (UniProt Q9NYQ8), the log2 fold change is reported as -0.009.
DYRK1A isoform 2 (UniProt Q13627) was tested, and the log2 fold change was -0.001.
For FBXO45 (UniProt P0C2W1), the log2 fold change was -0.079.

These targets were tested with CC1=C(SC2=C1C(=N[C@H](C3=NN=C(N32)C)CC(=O)N)C4=CC=C(C=C4)Cl)C in the same assay as above.
Outline: as §1
With FOXJ2 (UniProt Q9P0K8) the log2 fold change was 0.06.
With FOXL2 (UniProt P58012) the log2 fold change was 0.129.
In the case of GEMIN4 (UniProt P57678), the log2 fold change is reported as -0.015.
Work on GAA (UniProt P10253) yielded a log2 fold change of -0.077.
ESRRB isoform 1 (UniProt O95718) gave a log2 fold change of 0.109.
With EFCAB14 (UniProt O75071) the log2 fold change was -0.074.
For EPN2 (UniProt I3L356), the log2 fold change was -0.062.
In the case of EPS8L2 (UniProt Q9H6S3), the log2 fold change is reported as -0.09.
With FAM120B (UniProt Q96EK7) the log2 fold change was 0.059.
Work on EEFSEC (UniProt P57772) yielded a log2 fold change of -0.003.
Target GBA2 (UniProt Q9HCG7) has a log2 fold change of 0.062.
Work on ENO1, A0A2R8YEM5 yielded a log2 fold change of -0.096.
In the case of ERG28 (UniProt Q9UKR5), the log2 fold change is reported as -0.053.
In the case of EHHADH (UniProt Q08426), the log2 fold change is reported as -0.143.
DST isoform 3 (UniProt Q03001) was tested, and the log2 fold change was -0.033.
GDE1 (UniProt Q9NZC3) was tested, and the log2 fold change was -0.076.
GART (UniProt C9JZG2) gave a log2 fold change of 0.086.
FBXO38 (UniProt Q6PIJ6) gave a log2 fold change of 0.094.
EIF3I (UniProt Q13347) was tested, and the log2 fold change was 0.022.
Work on FAT2 (UniProt Q9NYQ8) yielded a log2 fold change of 0.092.
DYRK1A isoform 2 (UniProt Q13627) gave a log2 fold change of -0.028.
For FBXO45 (UniProt P0C2W1), the log2 fold change was -0.177.

These targets were tested with CC1=C2C(=CC=C1)N=C(N(C2=O)C3=CC=CC=C3C)CN4C=NC5=C(N=CN=C54)N in the same assay as above.
Outline: as §1
Work on FAM76B (UniProt Q5HYJ3) yielded a log2 fold change of 0.066.
With GEMIN4 (UniProt P57678) the log2 fold change was -0.014.
Work on GAA (UniProt P10253) yielded a log2 fold change of -0.157.
For FTSJ1 isoform 2 (UniProt Q9UET6), the log2 fold change was -0.089.
For ELAVL4 (UniProt P26378), the log2 fold change was 0.018.
EFCAB14 (UniProt O75071) showed a log2 fold change of 0.088.
Work on FAM120B (UniProt Q96EK7) yielded a log2 fold change of -0.004.
Target EEFSEC (UniProt P57772) has a log2 fold change of 0.009.
ENO1, A0A2R8YEM5 showed a log2 fold change of -0.048.
Target FAM204A (UniProt Q9H8W3) has a log2 fold change of -0.102.
Work on FBXO38 (UniProt Q6PIJ6) yielded a log2 fold change of 0.007.
For EIF3I (UniProt Q13347), the log2 fold change was 0.01.
FAT2 (UniProt Q9NYQ8) showed a log2 fold change of 0.104.
Work on GC isoform 3 (UniProt P02774) yielded a log2 fold change of 0.007.
In the case of FAM111A (UniProt Q96PZ2), the log2 fold change is reported as -0.008.
In the case of FBXO45 (UniProt P0C2W1), the log2 fold change is reported as -0.004.

What follows are targets tested with Cc1sc2c(c1C)C(c1ccc(Cl)cc1)=N[C@@H](CC(=O)OC(C)(C)C)c1nnc(C)n1-2 in the same assay as above.
Outline: as §1
Work on FOXJ2 (UniProt Q9P0K8) yielded a log2 fold change of 0.015.
In the case of FOXL2 (UniProt P58012), the log2 fold change is reported as 0.166.
FAM76B (UniProt Q5HYJ3) was tested, and the log2 fold change was 0.038.
GEMIN4 (UniProt P57678) was tested, and the log2 fold change was 0.04.
Work on EIF2AK3 (UniProt Q9NZJ5) yielded a log2 fold change of 0.025.
ELAVL4 (UniProt P26378) showed a log2 fold change of -0.079.
EFCAB14 (UniProt O75071) gave a log2 fold change of -0.014.
For FMNL2 isoform 3 (UniProt Q96PY5), the log2 fold change was 0.089.
EPS8L2 (UniProt Q9H6S3) was tested, and the log2 fold change was 0.008.
Target FAM120B (UniProt Q96EK7) has a log2 fold change of -0.016.
EID1 (UniProt Q9Y6B2) showed a log2 fold change of 0.024.
With EEFSEC (UniProt P57772) the log2 fold change was -0.003.
GBA2 (UniProt Q9HCG7) gave a log2 fold change of -0.094.
In the case of ENO1, A0A2R8YEM5, the log2 fold change is reported as -0.028.
Target ERG28 (UniProt Q9UKR5) has a log2 fold change of -0.08.
For EHHADH (UniProt Q08426), the log2 fold change was -0.086.
For GDE1 (UniProt Q9NZC3), the log2 fold change was -0.067.
FBXO38 (UniProt Q6PIJ6) showed a log2 fold change of 0.068.
In the case of EIF3I (UniProt Q13347), the log2 fold change is reported as 0.019.
In the case of GC isoform 3 (UniProt P02774), the log2 fold change is reported as -0.138.
In the case of FAM111A (UniProt Q96PZ2), the log2 fold change is reported as -0.097.
